ASK1 inh – human ASK1 kinase inhibition, primary screen; 22,000 compounds, 0.99% hits; AlphaScreen MKK6 phosphorylation by ASK1, luminescence; AID 1159602; inhibition, % at 7.44 µM; Q99683; in the data active means inhibition above about 35%;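 further: 0% = median of compound wells and 100% = no enzyme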
ULK1 primary – human ULK1 kinase inhibition, primary screen. AlphaScreen Atg13 phosphorylation by ULK1, luminescence. AID 1259251. inhibition, % at 5.96 µM. O75385. 30,000 compounds, 1.9% hits; in the data active means inhibition above about 43%;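 further: 0% = median of compound wells and 100% = no enzyme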
Target sequence (O75385 whole entry, looked up): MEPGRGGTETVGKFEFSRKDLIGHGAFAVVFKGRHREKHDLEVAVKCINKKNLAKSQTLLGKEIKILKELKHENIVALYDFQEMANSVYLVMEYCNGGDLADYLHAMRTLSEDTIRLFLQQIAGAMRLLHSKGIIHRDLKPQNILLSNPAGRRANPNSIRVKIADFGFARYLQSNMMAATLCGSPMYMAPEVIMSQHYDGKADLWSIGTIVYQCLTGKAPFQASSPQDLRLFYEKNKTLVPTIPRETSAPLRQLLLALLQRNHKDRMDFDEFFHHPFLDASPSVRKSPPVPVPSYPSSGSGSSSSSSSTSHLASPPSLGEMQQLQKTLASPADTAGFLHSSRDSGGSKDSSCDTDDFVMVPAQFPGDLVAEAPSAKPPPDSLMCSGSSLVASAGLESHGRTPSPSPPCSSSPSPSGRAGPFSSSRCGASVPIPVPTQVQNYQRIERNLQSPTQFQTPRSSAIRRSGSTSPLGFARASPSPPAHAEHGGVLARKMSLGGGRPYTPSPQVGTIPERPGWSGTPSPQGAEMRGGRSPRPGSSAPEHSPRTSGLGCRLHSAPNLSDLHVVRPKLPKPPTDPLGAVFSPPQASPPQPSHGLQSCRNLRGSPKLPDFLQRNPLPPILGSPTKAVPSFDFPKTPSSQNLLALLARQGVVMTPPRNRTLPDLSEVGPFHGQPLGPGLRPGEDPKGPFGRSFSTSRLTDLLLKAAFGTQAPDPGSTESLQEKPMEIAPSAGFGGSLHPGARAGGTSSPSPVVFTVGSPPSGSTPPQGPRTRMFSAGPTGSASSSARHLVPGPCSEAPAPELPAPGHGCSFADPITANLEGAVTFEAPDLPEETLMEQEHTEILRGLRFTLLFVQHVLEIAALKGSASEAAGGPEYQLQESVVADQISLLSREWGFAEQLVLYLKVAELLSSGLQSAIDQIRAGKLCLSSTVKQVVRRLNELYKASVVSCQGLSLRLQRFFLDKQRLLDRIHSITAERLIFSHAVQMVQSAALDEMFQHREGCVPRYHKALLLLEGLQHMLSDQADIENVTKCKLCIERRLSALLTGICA
The depositor's hits bear a star. In the library only some 2.5% were active in any assay of this set; here they are far more common.

What do the screens show for `CC12CC[C@H]3[C@@H](CCC4=CC(=O)CC[C@@H]43)[C@@H]1CC[C@@H]2O` (some centres not stated)?
ULK1 primary: -2.6

How did CN(C)C1C(=O)C(C(N)=O)=C(O)C2(O)C(=O)C3=C(O)c4c(O)cccc4C(C)(O)C3CC12 (configuration not stated) do in these assays?
ULK1 primary: 71.6*

What do the screens show for `C[C@H](N)[C@H](O)c1ccccc1`?
ULK1 primary: -10.4

How did CCCCCOC(=O)Cl do in these assays?
ULK1 primary: -5.2

Results for O=C(NC(Oc1ccc([N+](=O)[O-])cc1)C(Cl)(Cl)Cl)c1ccco1 (configuration not stated) ?
ULK1 primary: 4.9

What do the screens show for `CC(CO)NC(=O)C1C=C2c3cccc4[nH]cc(c34)C[C@H]2N(C)C1` (some centres not stated)?
ULK1 primary: 22.1

How did CC(CC(C(N)=O)(c1ccccc1)c1ccccc1)N(C)C (configuration not stated) do in these assays?
ULK1 primary: 2.2

What do the screens show for `C[C@H](N)[C@H](O)c1ccc(O)c(O)c1`?
ULK1 primary: 71.5*

Results for O=C(Cc1ccccc1)Nc1cnn(-c2cccc(C(=O)NC3CN4CCC3CC4)c2)c1 (configuration not stated) ?
ASK1 inh: 1.2; ULK1 primary: 1.7

Results for CCC(=O)OC(Cc1ccccc1)(c1ccccc1)[C@H](C)CN(C)C (some centres not stated) ?
ULK1 primary: 94.6*

What do the screens show for `O=C1OC(c2ccc(O)c(S(=O)(=O)O)c2)(c2ccc(O)c(S(=O)(=O)O)c2)c2c(Br)c(Br)c(Br)c(Br)c21`?
ULK1 primary: 63.8*

What do the screens show for `O=C1CCCN1C(=O)c1ccccc1[N+](=O)[O-]`?
ULK1 primary: 8.2

What do the screens show for `CCOC(=O)C[n+]1ccc(-c2cc[n+](CC(=O)OCC)cc2)cc1`?
ULK1 primary: -2.1

Results for C=C1C[C@@H](c2ccccc2)N2CCCC[C@H]2[C@H]1C ?
ASK1 inh: 0.2; ULK1 primary: -2.6

What do the screens show for `CN(C)[C@@H]1C(=O)C(C(N)=O)=C(O)[C@@]2(O)C(=O)C3=C(O)c4c(O)ccc(Cl)c4[C@@](C)(O)C3C[C@@H]12` (some centres not stated)?
ULK1 primary: 49.2*
